# Inconclusive results are not listed. A call without a number means that no potency is given here. A number with no mark means an inactive call. Calls of active or inactive are those of the source. The call rests on the fitted dose curve; in most records, active means well fitted curve in the direction sought with a large enough effect; inconclusive means small, poorly fitted or top-dose-only effect, or another doubt; inactive means no such curve, though single readings can be large; an effect the other way counts as inactive or inconclusive.
# Tests used:
# [1] = target: Cellular tumor antigen p53 (Homo sapiens) (UniProt P04637); experiment: Primary qHTS for small molecule compounds that upregulate eGFP-tagged delta133p53alpha (in N-terminal) cells. (AID 2060322); details: NCI-H358 eGFP-delta133p53alpha fluorescence, 24 h; activation: hits give high values; further: nearly all actives have a fitted effect of over 75% in size; further: potency means the concentration at half of the fitted maximal effect;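 on activation: cells pre-induced with doxycycline then dosed without doxycycline; series mostly up to about 56 µM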
# Method in brief: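 NCI-H358 cells pre-induced 24 h with 10 ng/ml doxycycline for eGFP-delta133p53alpha, plated dox-free and exposed 24 h at 37C to titrated compounds. Fixed, Hoechst-stained; gated GFP peak intensity by laser scanning cytometry, normalized to DMSO (0%) and 57.5 uM 5-azacytidine (100%).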
# [2] = target: Aldehyde dehydrogenase, mitochondrial (Homo sapiens) (UniProt P05091); experiment: qHTS for Inhibitors of the Aldehyde Dehydrogenase Family (ALDH2) Primary screen (AID 2061308); further: nearly all actives have a fitted effect of over 55% in size
# [3] = target: Retinaldehyde dehydrogenase 3 (Homo sapiens) (UniProt P47895); experiment: qHTS for Inhibitors of the Aldehyde Dehydrogenase Family (ALDH1A3) Primary screen (AID 2061315)
# Sequence of Cellular tumor antigen p53 (Homo sapiens) (P04637 whole entry, looked up): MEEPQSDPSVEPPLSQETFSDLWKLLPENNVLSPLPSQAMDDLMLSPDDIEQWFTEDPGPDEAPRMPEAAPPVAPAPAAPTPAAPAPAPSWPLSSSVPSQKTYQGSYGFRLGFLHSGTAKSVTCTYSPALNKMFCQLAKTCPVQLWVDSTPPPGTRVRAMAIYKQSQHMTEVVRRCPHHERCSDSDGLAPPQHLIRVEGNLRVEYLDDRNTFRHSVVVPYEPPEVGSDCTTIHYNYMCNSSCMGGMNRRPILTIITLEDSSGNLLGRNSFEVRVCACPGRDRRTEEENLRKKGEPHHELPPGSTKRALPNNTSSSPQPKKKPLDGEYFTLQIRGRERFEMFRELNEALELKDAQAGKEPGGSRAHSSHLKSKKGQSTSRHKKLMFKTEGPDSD
SMILES,activation [1] [%],Potency [2],Potency [3],Potency [1]
C[C@H](NC(c1cccc2[nH]c(=O)c(=O)[nH]c12)P(=O)(O)O)c1ccc(Br)cc1 (some centres not stated),-12.3,inactive,inactive,
COC(=O)c1cc(OC)cc(OC)c1C(=O)c1c(OC)cc2c(c1O)C1CCCC(C)(O2)O1 (configuration not stated),14.5,inactive,inactive,
COc1ccc(C2(CNC(=O)[C@](C)(Cc3c[nH]c4ccccc34)NC(=O)Nc3ccc([N+](=O)[O-])cc3)CCCCC2)nc1,12.9,inactive,inactive,
COc1cc(/C=C/C(=O)O[C@@H]2C[C@@](O)(C(=O)O)C[C@@H](O)[C@@H]2O)ccc1O,-1.53,inactive,inactive,
CC1(O)CCC2C(C3C1CCC3(C)O)C2(C)C (configuration not stated),-1.79,inactive,inactive,
CC(C(O)c1ccccc1)N(C)CCOC(c1ccccc1)c1ccccc1 (configuration not stated),,inactive,inactive,21.9 µM (active)
Cc1nc(NC(=O)N2CCCC2C(N)=O)sc1-c1csc(C(C)(C)C)n1 (configuration not stated),16.1,inactive,inactive,
CC1(C)[C@@H](O[C@H]2O[C@H](C(=O)O)[C@@H](O)[C@H](O)[C@H]2O[C@@H]2O[C@H](C(=O)O)[C@@H](O)[C@H](O)[C@H]2O)CC[C@]2(C)[C@H]3C(=O)C=C4[C@@H]5C[C@@](C)(C(=O)O)CC[C@]5(C)CC[C@@]4(C)[C@]3(C)CC[C@@H]12,-7.67,inactive,inactive,
c1ccc(N2CCN(CCc3nn[nH]n3)CC2)cc1,-1.43,inactive,inactive,

# Source: PubChem BioAssay (NCATS)
